Measured values taken from PubChem BioAssay (Tox21).
“And” between values parts separate entries of the source, which are not always exact repeats. Equal values may be shown once. Records with an inconclusive call do not appear. The source made the active and inactive calls. Unless noted, calls come from the whole dose curve; as a rule, active = well fitted curve in the direction sought with a large enough effect in the repeat runs; inconclusive = weak or mixed curves; inactive = flat fitted curve, though single readings scatter.

Tests used:
[1] = qHTS assay to test for compound auto fluorescence at 535 nm (green) in HEK293 cells (AID 720680)
[2] = qHTS assay to test for compound auto fluorescence at 460 nm (blue) in HEK293 cell free culture (AID 720681)
Summary of the method: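 Blue fluorescence (Ex 405/Em 460 nm, triamterene-equivalent) was read immediately after pin transfer of compound or DMSO into medium (DMEM, 10% FBS) without cells.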

[3] = qHTS assay to test for compound auto fluorescence at 535 nm (green) in HEK293 cell free culture (AID 720682)
Summary of the method: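 Green-label autofluorescence (485 nm excitation, 535 nm emission) measured on compound added to cell-free culture medium (DMEM, 10% FBS). Output is expressed relative to fluorescein.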

[4] = qHTS assay to test for compound auto fluorescence at 590 nm (red) in HEK293 cell free culture (AID 720683)
Summary of the method: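 Red-channel autofluorescence of compounds in culture medium (DMEM, 10% FBS), no cells, measured at 540/590 nm. Rose Bengal sodium is the reference fluorophore for equivalence.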

[5] = qHTS assay to test for compound auto fluorescence at 590 nm (red) in HepG2 cell free culture (AID 720684)
Summary of the method: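 Cell-free; medium MEM + 10% FBS; compound or DMSO added by pintool; read Ex 540/Em 590 nm; Rose Bengal sodium as red reference fluorophore.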

[6] = qHTS assay to test for compound auto fluorescence at 460 nm (blue) in HepG2 cell free culture (AID 720685)
Summary of the method: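 Cell-free plates of MEM plus 10% FBS received 23 nL compound or DMSO vehicle; blue-channel (405/460 nm) intensity scored against triamterene as reference fluorophore.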

[7] = qHTS assay to test for compound auto fluorescence at 535 nm (green) in HepG2 cell free culture (AID 720686)
[8] = qHTS assay to test for compound auto fluorescence at 460 nm (blue) in HepG2 cells (AID 720687)
Summary of the method: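 Blue-channel autofluorescence (Ex/Em 405/460 nm, triamterene-equivalent) was measured after 1 hr compound exposure at 37 C, 5% CO2. Cells were HepG2, plated overnight at 37 C in MEM plus 10% FBS.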

[9] = molecular target: Glucocorticoid receptor (Homo sapiens) (UniProt P04150); assay: qHTS assay to identify small molecule agonists of the glucocorticoid receptor (GR) signaling pathway (AID 720691; active = well fitted activation curve with a large enough effect in the signal ratio in the repeat runs, not every such curve was filed as active; the % refers to the signal ratio)
Summary of the method: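 Cells: GR-bla HeLa, endogenous GR with stably integrated GRE-beta-lactamase reporter. Treatment 18 h, 37 C, compounds delivered in DMSO. Detection via LiveBLAzer B/G FRET substrate, 2 h RT, fluorescence intensity.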

[10] = molecular target: Glucocorticoid receptor (Homo sapiens) (UniProt P04150); assay: qHTS assay to identify small molecule antagonists of the glucocorticoid receptor (GR) signaling pathway (AID 720692; active = well fitted inhibition curve with a large enough effect in the signal ratio in the repeat runs, not every such curve was filed as active; the % refers to the signal ratio; note: potency is the fitted concentration of half-maximal effect)
Summary of the method: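 Quantitative HTS in antagonist format: HeLa cells expressing endogenous GR and a stably integrated GRE-bla reporter, stimulated with 5 nM dexamethasone (final) alongside test compounds for 18 h.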

Measured: Potency

Glucocorticoid receptor (Homo sapiens), sequence (P04150 whole entry, looked up): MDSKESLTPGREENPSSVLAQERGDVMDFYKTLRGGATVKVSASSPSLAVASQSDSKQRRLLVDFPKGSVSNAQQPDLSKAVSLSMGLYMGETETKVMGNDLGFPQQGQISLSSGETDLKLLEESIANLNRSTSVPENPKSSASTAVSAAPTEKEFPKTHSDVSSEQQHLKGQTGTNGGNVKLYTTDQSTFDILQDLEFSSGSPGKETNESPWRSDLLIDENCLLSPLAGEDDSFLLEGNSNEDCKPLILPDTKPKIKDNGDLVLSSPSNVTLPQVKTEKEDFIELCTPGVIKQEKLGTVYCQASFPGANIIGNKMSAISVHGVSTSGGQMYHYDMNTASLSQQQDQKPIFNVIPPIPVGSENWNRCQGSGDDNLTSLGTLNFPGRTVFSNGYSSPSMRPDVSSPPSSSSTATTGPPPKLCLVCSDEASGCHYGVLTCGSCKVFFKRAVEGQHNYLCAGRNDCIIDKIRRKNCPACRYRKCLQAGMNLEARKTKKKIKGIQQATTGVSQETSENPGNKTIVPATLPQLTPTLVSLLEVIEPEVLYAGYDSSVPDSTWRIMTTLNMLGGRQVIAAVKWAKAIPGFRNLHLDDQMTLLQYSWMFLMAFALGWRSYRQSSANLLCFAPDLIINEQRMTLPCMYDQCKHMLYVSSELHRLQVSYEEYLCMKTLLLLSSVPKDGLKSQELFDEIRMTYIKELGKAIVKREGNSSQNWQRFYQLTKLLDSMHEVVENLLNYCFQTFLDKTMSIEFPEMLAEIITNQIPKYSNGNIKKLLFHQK

Cl/C=C/Cl
inactive: all assays above

Nc1ncc([N+](=O)[O-])s1
inactive: all assays above

CC[N+](=O)[O-]
inactive: all assays above

COc1nc(NC(C)C)nc(NC(C)C)n1
inactive: all assays above

O=[N+]([O-])c1cc([As](=O)(O)O)ccc1O
inactive: all assays above

CN1C(=O)CCS(=O)(=O)C1c1ccc(Cl)cc1 (configuration not stated)
inactive: all assays above

OC[C@@H](O)[C@H]1O[C@@H]2O[C@H](C(Cl)(Cl)Cl)O[C@@H]2[C@H]1O
inactive: all assays above

O=P1(NCCCl)OCCCN1CCCl (configuration not stated)
inactive: all assays above

O=C(O)C(Br)Br
inactive: all assays above

CNCC(O)c1ccc(O)cc1 (configuration not stated)
inactive: all assays above

CC(C)(C)C(=O)CCl
inactive: all assays above

N#Cc1ccccn1
not listed: [9] | [10]
inactive: all other assays above

C=C(C)C(=O)OCC(CC)CCCC (configuration not stated)
inactive: all assays above

C=CC(=O)OCC(CC)CCCC (configuration not stated)
inactive: all assays above

COP(=S)(OC)Oc1ccc(SC)c(C)c1
inactive: all assays above

CC(=O)C1CCOC1=O (configuration not stated)
inactive: all assays above

O=[N+]([O-])c1ccc(Cl)c(Cl)c1
inactive: all assays above

COS(=O)(=O)OC
inactive: all assays above

Cc1ccc(N=C=O)cc1N=C=O
inactive: all assays above

Clc1cnc(Oc2ccc(Oc3ncc(Cl)cc3Cl)cc2)c(Cl)c1
inactive: all assays above

CN(C)C(=O)Cl
inactive: all assays above

ClC(Cl)c1ccccc1
inactive: all assays above

Cc1cc(O)ccc1Cl
inactive: all assays above

Cc1ccc(O)c(C)c1
inactive: all assays above

OCC(O)CCl (configuration not stated)
inactive: all assays above

Sc1ccccc1
inactive: all assays above

CSc1nnc(C(C)(C)C)c(=O)n1N
inactive: all assays above

C[C@H]1C(=O)O[C@@H]2CCN3CC=C(COC(=O)[C@](C)(O)[C@]1(C)O)[C@H]23
inactive: all assays above

CNC(=O)O/N=C/C(C)(C)S(C)=O (configuration not stated)
inactive: all assays above

N#Cc1cccc(C#N)c1
inactive: all assays above

C[C@]12CC[C@H](O)CC1=CC[C@@H]1[C@@H]2CC[C@]2(C)C(=O)CC[C@@H]12
active: [10] 43.7 µM and 43.6 µM
not listed: [9]
inactive: all other assays above

CCOP(=S)(OCC)Oc1ccc([N+](=O)[O-])cc1
inactive: all assays above

CNC(=O)O/N=C/C(C)(C)SC
inactive: all assays above

CCOP(=S)(OCC)Oc1cc(C)nc(C(C)C)n1
inactive: all assays above

O=C(O)COc1ccccc1
inactive: all assays above

OCCCCO
inactive: all assays above

O=C(O)C1C(C(=O)O)C2(Cl)C(Cl)=C(Cl)C1(Cl)C2(Cl)Cl (configuration not stated)
inactive: all assays above

Cc1cccc(C)c1NC(=O)CN1CCCC1=O
inactive: all assays above

CC(C)CCCCCCOC(=O)c1ccccc1C(=O)OCCCCCCC(C)C
inactive: all assays above

O=[N+]([O-])c1ccc(Cl)cc1
inactive: all assays above

COC(=O)Nc1cccc(OC(=O)Nc2cccc(C)c2)c1
inactive: all assays above

Cc1cccc(C)c1N
inactive: all assays above

CNC(=O)O/N=C/C(C)(C)S(C)(=O)=O
inactive: all assays above
